Rows were chosen to be rich in hits. Some 2.8% of all compounds tested hit in one or more screens of this group.
Granule exo inh: blocks lytic granule exocytosis. 0.66% of 360,000 active. TALL-104 LAMP-1 surface exposure, flow cytometry; cells stimulated with thapsigargin and PMA. inhibition, % at 10 µM;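 active = inhibition above about 55%, limit read from the data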
SKKanGAS inh: inhibitors of SKKanGAS S. pyogenes growth in kanamycin (SK-promoter or general growth effect); BacTiter-Glo, 6 h; inhibition, % at 7.5 µM; 1.3% of 300,000 active; AID 1662;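 active = mean replicate score, as percent of positive control median, at least 50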;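 note: strain carries kanamycin resistance gene driven by streptokinase promoter and grows in 40 µg/ml kanamycin; loss of luminescence reflects streptokinase promoter inhibition or plain growth inhibition; 0% = median of DMSO wells and 100% = positive control at its reference dose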
PP1 inh: counter-screen for PP5 inhibitors: inhibitors of human PP1-alpha; purified PP1alpha, OMFP fluorescence; 0.9% of 320,000 active; inhibition, % at 6.7 µM;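 active = inhibition above the mean inhibition of all tested compounds plus 3 SD, computed separately for each screening campaign, cut at about 15% in these data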
IDE inh: inhibitors of human insulin-degrading enzyme in cells. P14735. HEK cells, FAbetaB cleavage, fluorescence polarization. inhibition, % at 5.59 µM. 0.41% of 320,000 active. AID 434962;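 active = percent inhibition above the average of all tested compounds plus 3 SD, set per screening campaign, cut at about 16% in these data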;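 note: IDE supplied by intact live HEK cells; FP after avidin binding of uncleaved biotin substrate so inhibition keeps polarization high; 0% = DMSO wells and 100% = 60 µM reference IDE inhibitor Ii1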
PP5 inh: PP5 (human) phosphatase inhibition. P53041. purified PP5c, OMFP substrate fluorescence. inhibition, % at 6.7 µM. 0.18% of 320,000 active. AID 1987;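 active = inhibition above the campaign's mean inhibition across all tested compounds plus 3 SD, cut at about 9.5% in these data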;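 note: 0% = DMSO only and 100% = 100 µM cantharidin control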
Target sequence (P53041 whole entry, looked up): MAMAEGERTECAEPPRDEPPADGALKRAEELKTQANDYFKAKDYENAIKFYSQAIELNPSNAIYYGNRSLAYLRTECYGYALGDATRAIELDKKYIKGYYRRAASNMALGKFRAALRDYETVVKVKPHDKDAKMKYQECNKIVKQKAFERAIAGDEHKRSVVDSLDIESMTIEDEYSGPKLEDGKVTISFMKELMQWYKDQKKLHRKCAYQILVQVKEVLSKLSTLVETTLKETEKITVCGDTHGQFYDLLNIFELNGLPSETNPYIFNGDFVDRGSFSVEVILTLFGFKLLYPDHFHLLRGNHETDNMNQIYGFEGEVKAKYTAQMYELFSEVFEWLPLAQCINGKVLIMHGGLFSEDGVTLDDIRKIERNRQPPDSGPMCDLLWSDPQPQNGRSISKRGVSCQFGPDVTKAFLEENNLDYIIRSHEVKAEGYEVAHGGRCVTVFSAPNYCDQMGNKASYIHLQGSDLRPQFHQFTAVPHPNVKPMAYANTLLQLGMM
IDE cell activ: boosts human insulin-degrading enzyme activity in HEK cells; activation, % at 5.96 µM; AID 493087; FAbeta-B cleavage, fluorescence polarization; 0% vehicle, 100% cell-free pure enzyme wells; 0.073% of 340,000 active; P14735;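 active = activation above the mean of all tested compounds plus 3 SD, set per screening campaign, cut at about 17% in these data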
PP1 inh confirm: confirmation of human PP1 phosphatase inhibitors | shares compounds with PP1 inh | purified PP1alpha, OMFP substrate fluorescence | inhibition, % at 6.7 µM | 52% of 1,900 active;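 active = mean PP1 inhibition above a set limit taken from the earlier primary screen, cut at about 15% in these data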
PP5 inh counter: counter-screen for PP1 inhibitors: human PP5 phosphatase inhibition; shares compounds with PP1 inh; purified PP5c, OMFP fluorescence; inhibition, % at 6.7 µM; 4% of 1,900 active; AID 2360;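 active = mean PP5 inhibition over triplicate wells above about 9.5% taken from the earlier PP1 screen, limit read from the data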
IDE cell inh cf: cellular human IDE inhibition, confirmation. HEK cells, FAbetaB cleavage, fluorescence polarization. inhibition, % at 5.59 µM. shares compounds with IDE inh. AID 435028. 51% of 1,200 active;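 active = mean inhibition across triplicate wells above the cutoff set by the earlier primary insulin-degrading enzyme screen, cut at about 16% in these data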;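 note: 0% = DMSO wells and 100% = 60 µM reference IDE inhibitor Ii1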
HEK cytotox: kills HEK cells in IDE inhibitor counter-screen. shares compounds with IDE inh. 28% of 1,200 active. AID 449730. HEK293 cytotoxicity, ATP luminescence. inhibition, % at 5.59 µM; in the data active = inhibition above about 22%;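 note: 0% = vehicle wells and 100% = reference cytotoxic drug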
Granule exo CP1: lytic granule exocytosis inhibition | AID 651954 | 11% of 1,500 active | inhibition, % at 10 µM | shares compounds with Granule exo inh | TALL-104 cells, LAMP-1 externalization, flow cytometry; stimulated with PMA plus thapsigargin; in the data active = inhibition above about 60%;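 note: 0% = stimulated vehicle wells and 100% = unstimulated wells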
Starred values were filed as active, the others as inactive; . = no result given.

SMILES | Granule exo inh | SKKanGAS inh | PP1 inh | IDE inh | PP5 inh | IDE cell activ | IDE cell inh cf | HEK cytotox | others
CCOc1ccc(/C=N/NC(=O)c2cc(-c3ccco3)nc3ccccc23)cc1 | 7 | -16 | 0 | 2 | 0 | -5 | . | .
CCn1c(-c2cc(-c3ccccc3OC)nc3ccccc23)n[nH]c1=S | 2 | 17 | 0 | 16* | 0 | -23 | 10 | 8
Cc1cccc(NC(=O)CN(C)C(=O)C2CC2)c1C | 2 | . | -2 | -2 | -1 | -1 | . | .
Cc1nc2ncnn2c(N2CCCC(C(=O)Nc3ccc4c(c3)CCC4)C2)c1C (stereo not given) | 2 | 7 | 2 | 17* | 0 | -34 | 12 | 44*
COc1ccc(S(=O)(=O)Nc2cccc(S(=O)(=O)N3CCCCCC3)c2)cc1 | -1 | 4 | -1 | -3 | 0 | 0 | . | .
CCC1(c2ccccc2)NC(=O)N(CC(=O)NCc2ccc(C)cc2)C1=O (stereo not given) | -9 | 1 | 0 | -1 | 0 | 0 | . | .
CCN(CC)CCOC(=O)c1ccc(N/C=C(/C#N)c2nc(-c3cc4ccccc4oc3=O)cs2)cc1 | -18 | 9 | . | . | . | 0 | . | .
COc1cc(/C=C2/SC(=Nc3ccc(O)cc3)NC2=O)ccc1O | 34 | 45 | 23* | 35* | 1 | -41 | 60* | 59* | PP1 inh confirm=24*;PP5 inh counter=-1
CCOC(=O)Cc1csc(-n2sc3ccccc3c2=O)n1 | 78* | 2 | -1 | 17* | 0 | -25 | 13 | 28* | Granule exo CP1=36
Clc1cccc(Cl)c1CNc1ccc(N2CCCC2)cc1 | . | 8 | 19* | 4 | 3 | . | . | . | PP1 inh confirm=1;PP5 inh counter=2
Cc1ccc(S(=O)(=O)N(C)C)cc1NC(=O)COC(=O)Cc1ccsc1 | -1 | -13 | 3 | -9 | -3 | 10 | . | .
CC1Cc2cc(/C(O)=C3/C(=O)C(=O)N(CCCn4ccnc4)C3c3ccc(Br)cc3)ccc2O1 (stereo not given) | -2 | 1 | 26* | 3 | 1 | 8 | . | . | PP1 inh confirm=31*;PP5 inh counter=1
COC(=O)c1cccc(N2CCCC2=O)c1 | -4 | 0 | -6 | 2 | 0 | 5 | . | .
COc1cccc(-c2cnc3c(NC=O)cc(-c4ccc(N(C)C)cc4)cn23)c1 | -10 | . | . | . | . | . | . | .
Cc1csc2cc(-c3cccc([N+](=O)[O-])c3)c(-c3cccc([N+](=O)[O-])c3)c[n+]12 | 0 | 0 | 10 | 2 | 1 | 3 | . | .
COc1ccc(CNC(=O)COC(=O)c2ccc(F)c(S(=O)(=O)N3CCOCC3)c2)cc1 | -9 | . | . | 17* | . | -3 | 1 | 7
N#Cc1nc(-c2ccc(OCc3ccccc3)cc2)oc1NCCCn1ccnc1 | 81* | 44 | 21* | 11 | 5 | -2 | . | . | PP1 inh confirm=9;PP5 inh counter=1;Granule exo CP1=33
CC(C)(C)C(=O)/C=c1\[nH]c(=O)/c(=C\c2ccc(F)cc2)s1 | -2 | 4 | 0 | -3 | 4 | -2 | . | .
O=c1[nH]c(C2CCN(S(=O)(=O)c3ccc(C(F)(F)F)cc3)CC2)nc2c1nnn2Cc1cccc(F)c1 | -6 | 31 | -1 | 2 | 6 | -8 | . | .
COc1ccc(NC(=O)c2c(C)nn(Cc3ccccc3)c2C)cc1S(=O)(=O)N(C)C | 71* | 4 | -5 | 1 | 2 | 5 | . | . | Granule exo CP1=-4
COc1ccccc1Cc1c(-c2ccco2)nc2ccc(Cl)cn12 | 82* | . | . | . | . | . | . | . | Granule exo CP1=4
Cc1nc2ccc(NC(=O)c3cc(Cl)ccn3)cc2s1 | -11 | -4 | 8 | 1 | 2 | -3 | . | .
Cc1nc(C(=O)NCc2ccccc2)sc1C1(C)CC(c2cccc([N+](=O)[O-])c2)=NO1 (stereo not given) | 59* | 6 | 0 | -2 | 2 | 3 | . | . | Granule exo CP1=-5
C/C(=N/NC(=O)CN1CCN(Cc2ccccc2Cl)CC1)c1ccncc1 | -2 | -8 | 5 | 24* | 3 | -22 | 15 | 7
Cc1cc(-c2ccc3c(c2)COc2c4ccccc4nn2-3)on1 | 23 | -5 | 25* | 4 | 0 | 5 | . | . | PP1 inh confirm=26*;PP5 inh counter=-5
SMILES | Granule exo inh | SKKanGAS inh | PP1 inh | IDE inh | PP5 inh | IDE cell activ | IDE cell inh cf | HEK cytotox | others
COC(=O)CCCCC1SCC2NC(=O)NC21 (stereo not given) | -1 | 2 | -5 | 2 | -3 | -6 | . | .
CCCc1c(C(=O)N/N=C/c2sccc2C)nnn1-c1nonc1N | -10 | 3 | -3 | 8 | 2 | 2 | . | .
CC1(C(=O)NS(=O)(=O)C2CC2)CCCN(C(=O)c2cccs2)C1 (stereo not given) | -6 | . | . | . | . | . | . | .
CCOc1cc(/C=C2\SC(=S)N(NC(=O)c3cccnc3)C2=O)ccc1O | -5 | -1 | 4 | 41* | 1 | . | 148* | 8
CCOC(=O)c1c(SC)n(-c2ccccc2)c(=S)n(-c2ccccc2)c1=O | 2 | -3 | . | . | . | 4 | . | .
COc1cccc(CC2(CO)CCCN(Cc3ccccc3Cl)C2)c1 (stereo not given) | 10 | 11 | 0 | 4 | 2 | 6 | . | .
Cc1ccc(-c2nnc(SCC(=O)N/N=C/c3ccc(C(=O)O)cc3)n2C2CCCCC2)cc1 | 5 | 2 | 1 | -2 | 0 | 2 | . | .
CCCCc1ccc(NC(=O)CSc2nc(=O)n(CCN(C)C)c3c2CCC3)cc1 | 53 | -4 | -3 | 1 | 1 | 4 | . | .
CCN(Cc1ccccc1)S(=O)(=O)c1ccc(C(=O)N(CCCN(C)C)c2nc3c(C)c(C)ccc3s2)cc1 | 60* | 27 | 19* | 3 | 5 | 14 | . | . | PP1 inh confirm=-3;PP5 inh counter=3;Granule exo CP1=33
Cc1cc2ncn(-c3ncnc4sc5c(c34)CCC(C)C5)c2cc1C (stereo not given) | -1 | 3 | -5 | -1 | 4 | 3 | . | .
COc1cc(OC)c(C2C(C(=O)Nc3ccccc3)=C(C)Nc3ncnn32)cc1OC (stereo not given) | 2 | 7 | -7 | 4 | 0 | 4 | . | .
Cc1ccn2cc(-c3ccc(NC(=O)c4ccco4)cc3)nc2c1 | 85* | -6 | -5 | 18* | 4 | -1 | 5 | 21 | Granule exo CP1=-4

Screening results as filed in PubChem.
